# Laboratory results as given in the supplement of paper PMC9135407.
# Values joined by “and” are separate entries in the source; they are usually repeats but may differ in a detail not shown here. Identical values can stand only once. Counter-ions that a name gives are not always drawn. The whole screen tested about 5,800 compounds, of which about 620 (11%) showed activity.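 How the source made its calls: active = score above a cut-off or among the top three wells of a plate; in these data no inactive exceeds 0.85.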 Many of the other results were omitted from the sample, so actives are more common in it than they were.
# Test system: primary human hepatic stellate cells (donor 1)
# Experiment: scaled lipid accumulation score (0 = DMSO-like, 1 = nortriptyline-like); higher = stronger HSC inactivation (lipid re-accumulation), active = hit call of the paper
# Conditions: 48 h
# [1] = library stock concentration: 10 mM
# [2] = library stock concentration: 3.33 mM
# [3] = library stock concentration: 1 mM
# [4] = library stock concentration: 80 uM
# [5] = library stock concentration: 400 uM
# [6] = library stock concentration: 2 mM
# [7] = library stock concentration: 6.3 mM
# [8] = library stock concentration: 6.2 mM
smiles,measurement,setting,value
COc1cccc(CCc2ccccc2OCC[C@@H]2C[C@@H](O)CN2C)c1.Cl,scaled lipid accumulation score,[1],1.18 (active)
OC1(c2ccc(Cl)cc2)CCN(Cc2c[nH]c3ccccc23)CC1,scaled lipid accumulation score,[1],1.17 (active)
OCc1c[nH]c2ccccc12 [Indole-3-carbinol],scaled lipid accumulation score,[2],≤ 0 (inactive)
same,scaled lipid accumulation score,[1],≤ 0 (inactive)
c1ccc2c(Cc3c[nH]c4ccccc34)c[nH]c2c1 [Diidolylmethane],scaled lipid accumulation score,[3],≤ -0.021 (inactive)
CC[C@@H](CC[C@@H](C)[C@H]1CC[C@H]2[C@@H]3CCC4C[C@@H](O)CC[C@]4(C)[C@H]3CC[C@]12C)C(C)C (stereo partly drawn) [Beta-sistosterol],scaled lipid accumulation score,,≤ 0 (inactive)
"COc1cc(OC)cc(OC)c1 [1,3,5-trimethoxybenzene]",scaled lipid accumulation score,[1],≤ 0 (inactive)
COc1ccc2nc3n[nH]c(C)c3c(NCCOCCO)c2c1,scaled lipid accumulation score,[4],≤ -0.001 (inactive)
same,scaled lipid accumulation score,[5],≤ -0.001 (inactive)
same,scaled lipid accumulation score,[6],≤ -0.001 (inactive)
same,scaled lipid accumulation score,[2],0.203 (inactive)
same,scaled lipid accumulation score,[1],0.021 (inactive)
COc1ccc(-c2ccc3ncc4c(c3c2)n(-c2ccc(N3CCNCC3)c(C(F)(F)F)c2)c(=O)n4C)cn1.O=C(O)/C=C\C(=O)O,scaled lipid accumulation score,[5],0.909 (active)
COc1ccc(-c2ccc3ncc4c(c3c2)n(-c2ccc(N3CCNCC3)c(C(F)(F)F)c2)c(=O)n4C)cn1,scaled lipid accumulation score,[4],0.133 (inactive)
same,scaled lipid accumulation score,[6],0.546 (inactive)
same,scaled lipid accumulation score,[2],0.237 (inactive)
same,scaled lipid accumulation score,[1],≤ 0 (inactive) and 0.223 (inactive)
COc1cc(OC)cc(-c2ccc3ncc4ccc(=O)n(-c5ccc(N6CCNCC6)c(C(F)(F)F)c5)c4c3c2)c1,scaled lipid accumulation score,[4],0.045 (inactive)
same,scaled lipid accumulation score,[5],0.305 (inactive)
same,scaled lipid accumulation score,[6],0.652 (inactive)
same,scaled lipid accumulation score,[1],0.426 (inactive)
S=c1[nH]c(-c2ccccc2)cn1-c1ccccc1,scaled lipid accumulation score,[1],≤ -0.07 (inactive)
Nc1c2c(nc3c1CCC3)CCCC2,scaled lipid accumulation score,[1],≤ 0 (inactive)
CCCCCCCCCCCCCCCCOC[C@H](COP(=O)([O-])OCC[N+](C)(C)C)OC(=O)CCCCCCCC(=O)O [Azelaoyl PAF],scaled lipid accumulation score,[3],≤ 0 (inactive)
CN(C)CCCN1c2ccccc2Sc2ccc(Cl)cc21.Cl [Chlorpromazine HCl],scaled lipid accumulation score,[1],0.833 (active)
CN(C)CCCN1c2ccccc2Sc2ccc(Cl)cc21 [Chlorpromazine] [listing 1 of 2 here],scaled lipid accumulation score,[7],1.09 (active)
CN(C)CCCN1c2ccccc2Sc2ccccc21 [Promazine hydrochloride],scaled lipid accumulation score,,0.365 (inactive)
same,scaled lipid accumulation score,[8],0.834 (inactive)
same,scaled lipid accumulation score,[1],0.324 (inactive)
CC(CN1c2ccccc2Sc2ccccc21)N(C)C (stereo not drawn) [Promethazine HCl],scaled lipid accumulation score,[2],≤ 0 (inactive)
same,scaled lipid accumulation score,library stock concentration: 7 mM,0.609 (inactive)
same,scaled lipid accumulation score,[1],0.62 (inactive)
CCN(CC)C(C)CN1c2ccccc2Sc2ccccc21 (stereo not drawn) [Ethopropazine hydrochloride],scaled lipid accumulation score,,0.644 (inactive)
same,scaled lipid accumulation score,library stock concentration: 5.7 mM,0.667 (inactive)
same,scaled lipid accumulation score,[1],0.301 (inactive) and 0.673 (inactive)
CN(C)CCCN1c2ccccc2Sc2ccc(Cl)cc21 [Chlorpromazine hydrochloride],scaled lipid accumulation score,,0.717 (inactive)
same,scaled lipid accumulation score,[1],0.259 (inactive)
CC(CN1c2ccccc2Sc2ccccc21)N(C)C.Cl (stereo not drawn) [Promethazine hydrochloride],scaled lipid accumulation score,[1],0.888 (active)
CN(C)CCCN1c2ccccc2Sc2ccc(Cl)cc21 [Chlorpromazine HCl],scaled lipid accumulation score,[2],0.38 (inactive)
same,scaled lipid accumulation score,[7],0.53 (inactive)
CN(C)CCCN1c2ccccc2Sc2ccc(Cl)cc21 [Chlorpromazine] [listing 2 of 2 here],scaled lipid accumulation score,[1],0.466 (inactive)
CC(CN1c2ccccc2Sc2ccccc21)N(C)C (stereo not drawn) [Promethazine hydrochloride],scaled lipid accumulation score,,0.571 (inactive)
same,scaled lipid accumulation score,[8],0.655 (inactive)
same,scaled lipid accumulation score,[1],0.748 (inactive)
CN(C)CCCN1c2ccccc2Sc2ccccc21.Cl [Promazine hydrochloride],scaled lipid accumulation score,[1],0.923 (active)
CC(CN1c2ccccc2Sc2ccccc21)N(C)C (stereo not drawn) [Phenergan],scaled lipid accumulation score,[1],0.649 (inactive)
CN(C)CCCN1c2ccccc2Sc2ccc(Cl)cc21,scaled lipid accumulation score,[1],0.711 (inactive)
CCCCCC(O)C=CC1C(O)CC(O)C1CC=CCCCC(=O)OC (stereo not drawn) [Prostaglandin F2.alpha. methyl ester],scaled lipid accumulation score,[3],≤ 0 (inactive)
Nc1ncnc2c1nc(Br)n2[C@@H]1O[C@@H]2COP(=O)(O)O[C@H]2[C@H]1O [8-Bromo-cAMP],scaled lipid accumulation score,library stock concentration: 12.3 mM,0.137 (inactive)
"Nc1ncnc2c1nc(Br)n2[C@@H]1O[C@@H]2COP(=O)(O)O[C@H]2[C@H]1O [8-Bromo-cAMP, sodium salt]",scaled lipid accumulation score,[1],≤ -0.006 (inactive)
CC(NC(=O)c1ccccc1/N=C/c1c(O)ccc2ccccc12)c1ccccc1 (stereo not drawn) [Sirtinol],scaled lipid accumulation score,[2],0.008 (inactive)
same,scaled lipid accumulation score,[1],0.024 (inactive) and ≤ -0.001 (inactive)
CCCCCCCCCCCCCCCCOC[C@H](COP(=O)([O-])OCC[N+](C)(C)C)OC [2-O-methyl PAF C-16],scaled lipid accumulation score,[3],≤ 0 (inactive)
CCCCC[C@H](O)/C=C/[C@H]1CC[C@H](O)[C@@H]1C/C=C\CCCC(=O)O [11-deoxy Prostaglandin F2.alpha.],scaled lipid accumulation score,[3],≤ 0 (inactive)
"CCCCCCC(=O)SC[C@H](COP(=O)([O-])OCC[N+](C)(C)C)SC(=O)CCCCCC [1,2-bis(heptanoylthio) Glycerophosphocholine]",scaled lipid accumulation score,[3],≤ 0 (inactive)
"CNC(=O)[C@H](Cc1c[nH]c2ccccc12)NC(=O)[C@@H](CC(=O)NO)CC(C)C [Ilomastat (GM6001, Galardin)]",scaled lipid accumulation score,[2],≤ -0.009 (inactive)
same,scaled lipid accumulation score,[1],≤ 0 (inactive)
CNC(=O)[C@H](Cc1c[nH]c2ccccc12)NC(=O)[C@@H](CC(=O)NO)CC(C)C,scaled lipid accumulation score,library stock concentration: 12.9 mM,≤ -0.009 (inactive)
NC(=O)N1c2ccccc2CC(O)c2ccccc21 (stereo not drawn) [Licarbazepine],scaled lipid accumulation score,[1],0.008 (inactive)
O=c1c(O)c(-c2ccc(O)c(O)c2)oc2cc(O)c(O)c(O)c12 [Quercetagetin],scaled lipid accumulation score,[2],≤ 0 (inactive)
O=C(O)C(Cc1c[nH]c2ccccc12)N1C(=O)c2ccccc2C1=O (stereo not drawn),scaled lipid accumulation score,[4],≤ 0 (inactive)
same,scaled lipid accumulation score,[5],≤ 0 (inactive)
same,scaled lipid accumulation score,[6],≤ 0 (inactive)
same,scaled lipid accumulation score,[2],≤ 0 (inactive)
same,scaled lipid accumulation score,[1],0.017 (inactive) and ≤ 0 (inactive)
C#CCOc1ccccc1CCCCCC(=O)NS(C)(=O)=O,scaled lipid accumulation score,[3],0.013 (inactive)
O=C1CCc2cc(OCCCCc3nnnn3C3CCCCC3)ccc2N1 [Cilostazol],scaled lipid accumulation score,,≤ 0 (inactive)
same,scaled lipid accumulation score,[2],≤ 0 (inactive)
same,scaled lipid accumulation score,library stock concentration: 5.4 mM,≤ 0 (inactive)
O=C1CCc2ccc(OCCCCN3CCN(c4cccc(Cl)c4Cl)CC3)cc2N1,scaled lipid accumulation score,[1],0.964 (active)
O=C1CCc2ccc(OCCCCN3CCN(c4cccc(Cl)c4Cl)CC3)cc2N1 [Aripiprazole],scaled lipid accumulation score,[2],≤ 0 (inactive)
same,scaled lipid accumulation score,library stock concentration: 4.5 mM,0.238 (inactive) and 0.464 (inactive)
same,scaled lipid accumulation score,[1],0.827 (inactive)
